# Screening data deposited in PubChem by National Center for Advancing Translational Sciences (NCATS).
# Compounds with a hit are over-represented: about 18% of the library has one in this group of screens.
# Six1-Eya2 blk: qHTS Assay for Inhibitors of the Six1/Eya2 Interaction | Homeobox protein SIX1 (Homo sapiens) + Protein phosphatase EYA2 (Homo sapiens), … | activity change, % (no concentration beside the values) | hit rate 0.56% among 360,000 | AlphaScreen GST-Six1/His-Eya2 binding, biochemical; hits give low values; in the data active = activity change below about -65%; inconclusive = mostly about -30% to -63%
#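 GST-Six1 + His-Eya2 (5X stock: 250/500 nM); Tris pH 8.0, 300 mM NaCl, 0.05% BSA, 0.02% Tween 20; GSH donor/Ni acceptor beads; 1 h 37 °C dark; AlphaScreen readout.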
# DT40 TDP1 CPT: qHTS for Inhibitors of human tyrosyl-DNA phosphodiesterase 1 (TDP1): qHTS in cells in presence of CPT; chicken DT40 Tdp1-/-;hTDP1 cells + 20 nM CPT, ATP luminescence, 48 h; Potency, µM (doses to about 46.2 µM), for the others: at the top dose activity change, negative = growth inhibition, most hits filed as inhibitors; hit rate 12% among 420,000; AID 686979, 2013; also: potency is read from the fitted curve at half-maximal effect; nearly all actives have a fitted effect of over 55% in size
#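 Cell growth measured by CellTiter-Glo luminescence after a minimum 48 h, 37 C compound exposure with 20 nM CPT in Tdp1-knockout DT40 cells stably expressing hTDP1, seeded 400/well; qHTS titration format.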
# IL1B secr inh: qHTS for Inhibitors of Inflammasome Signaling: IL-1-beta AlphaLISA Primary Screen; THP-1 LPS/ATP IL-1B secretion, AlphaLISA, 16 h; hits give low values; activity change, % at 57.5 µM; hit rate 4.7% among 360,000; in the data active = activity change below about -50%; inconclusive = mostly about -30% to -49%
#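 Secreted IL-1B measured by AlphaLISA bead assay after 16 h compound exposure of THP-1 cells; compounds (final up to 57.5 uM) added 1 h before LPS (250 ng/mL) and ATP (1.25 mM) stimulation; lower signal means less secretion.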
# CtBP-E1A inh: qHTS Assay for Inhibitors of the CtBP/E1A Interaction; CtBP / adenovirus E1A interaction (AlphaScreen); AlphaScreen GST-E1A/His-CtBP binding, 1536-well; hits give low values; activity change, % (no concentration beside the values); hit rate 0.49% among 340,000; AID 651724, 2012; in the data active = activity change below about -65%; inconclusive = mostly about -30% to -63%
#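 Protein mix (5X: 125 nM each GST-E1A, His-CtBP) was incubated with pinned compound 2 h at 37 deg C in dark, in 50 mM Tris pH 8.0 buffer with 300 mM NaCl. Glutathione donor and nickel acceptor beads followed; AlphaScreen signal read after 1 h.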
# DT40 TDP1 no CPT: qHTS for Inhibitors of human tyrosyl-DNA phosphodiesterase 1 (TDP1): qHTS in cells in absence of CPT; DT40 Tdp1-/- hTDP1 cells, no CPT, ATP luminescence, 48 h; Potency, µM (top dose mostly 46.2 µM), for inactives: top-dose activity change, negative = growth inhibition, most hits filed as inhibitors; hit rate 15% among 420,000; AID 686978, 2013; also: potency is read from the fitted curve at half-maximal effect; nearly all actives have a fitted effect of over 55% in size
#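 Chicken DT40 Tdp1-/- cells complemented with human TDP1, screened without camptothecin (DMSO vehicle only), 400 cells/well. Compounds pin-transferred, cells incubated at 37 °C for at least 48 hr. Growth read as ATP-dependent luminescence (CellTiter-Glo, 30 min at RT).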
# TDP1 inh: qHTS Assay for Inhibitors of Tyrosyl-DNA Phosphodiesterase (TDP1); Tyrosyl-DNA phosphodiesterase 1 (Homo sapiens), Q9NUW8; recombinant TDP1, AlphaScreen DNA substrate cleavage; Potency, µM (series often up to 130 µM), for inactives: at the top dose activity change, negative = inhibition, actives largely listed as inhibitors; hit rate 0.28% among 350,000; AID 485290, 2010; also: potency is read from the fitted curve at half-maximal effect; nearly all actives have a fitted effect of over 40% in size
# Target sequence (Q9NUW8 whole entry, looked up): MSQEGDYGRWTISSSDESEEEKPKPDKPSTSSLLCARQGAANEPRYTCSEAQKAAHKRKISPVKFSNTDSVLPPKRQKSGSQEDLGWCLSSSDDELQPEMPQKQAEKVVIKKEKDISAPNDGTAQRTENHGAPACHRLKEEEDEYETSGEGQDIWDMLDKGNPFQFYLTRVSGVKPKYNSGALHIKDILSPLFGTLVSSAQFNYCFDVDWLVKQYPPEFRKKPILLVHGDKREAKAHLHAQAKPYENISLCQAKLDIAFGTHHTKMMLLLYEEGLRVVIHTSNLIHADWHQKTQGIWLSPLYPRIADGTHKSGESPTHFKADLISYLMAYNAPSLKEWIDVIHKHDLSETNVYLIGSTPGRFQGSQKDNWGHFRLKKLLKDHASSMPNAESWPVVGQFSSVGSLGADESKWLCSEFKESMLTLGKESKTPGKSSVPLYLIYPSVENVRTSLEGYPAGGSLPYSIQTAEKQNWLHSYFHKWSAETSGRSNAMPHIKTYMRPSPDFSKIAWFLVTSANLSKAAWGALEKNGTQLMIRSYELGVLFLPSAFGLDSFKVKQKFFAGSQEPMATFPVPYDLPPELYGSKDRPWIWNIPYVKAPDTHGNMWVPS
#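 Recombinant human Tdp1 (E. coli-expressed, 1 nM final) preincubated with compounds 15 min at room temperature, then 5'-biotin/3'-phosphotyrosine-FITC DNA substrate (15 nM final) added for 5 min. AlphaScreen beads (10 ug/ml final) added 10 min; cleavage lowers signal.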
# The depositor's hits bear a star; ? = inconclusive; / = not tested or not shown. Unless noted, calls follow the shape of the dose curve; as a rule, active = well fitted curve in the direction sought with a large enough effect; inconclusive = small, poorly fitted or top-dose-only effect, or another doubt; inactive = no such curve, though single readings can be large; an effect the other way counts as inactive or inconclusive. % is scaled to controls: 0 for no effect and ±100 for the full control effect.
SMILES,Six1-Eya2 blk,DT40 TDP1 CPT,IL1B secr inh,CtBP-E1A inh,DT40 TDP1 no CPT,TDP1 inh
C=CCn1c(SCC(=O)Nc2cc(C)ccc2C)nnc1-c1cnccn1,-1,-4%,0,-1,-16%,8%
NC1=NC[C@H](Cc2ccc(O)cc2)N1CCC12CC3CC(CC(C3)C1)C2,-3,8.2µM*,?,-5,?,5%
O=C1Nc2cc(C(=O)N3CCN(Cc4ccccc4)CC3)ccc2SC1N1CCOCC1 (centres undefined),4,23µM*,-18,-5,?,4%
Cc1cccc(OCCOCCN2CCOCC2)c1C,2,-17%,-10,-5,-2%,5%
COc1cccc(C(=O)Nc2ccc(-n3nncc3-c3ccccc3)cc2)c1,/,?,/,/,?,5%
CC(OC(=O)CC(C)c1ccccc1)C(=O)Nc1ccc(Cl)cn1 (centres undefined),16,1%,4,9,0%,-13%
COc1ccc(CNCC(O)(c2ccc(Cl)cc2)c2ccc(Cl)cc2)cc1OC,-7,15µM*,?,-13,6.5µM*,0%
NS(=O)(=O)c1ccc(N2N=C(c3ccccc3)CC2c2cccc(F)c2)cc1 (centres undefined),26,?,?,37,-23%,-2%
O=C(O)CN1C2=NCCCN2c2ccccc21,2,15%,21,1,2%,5%
Cc1ccc(S(=O)(=O)NN2C(=O)c3ccccc3NC2c2ccccn2)cc1 (centres undefined),2,3%,-112*,-9,-11%,5%
CC(/C=C1\SC(=Nc2cccnc2)NC1=O)=C\c1ccccc1,1,4.1µM*,-12,11,2.9µM*,0%
NS(=O)(=O)c1ccc(CCNC(=O)CN2CCN(Cc3cccc4ccccc34)CC2)cc1,-7,?,5,2,?,/
CC(C)(C)N(Cc1ccccc1)C(=O)COC(=O)c1ccccc1SCC(=O)N1CCCC1,-7,?,-52*,4,?,/
C#CCOCCOCCOCCNc1nc(N2CCOCC2)nc(N2CCN(C(=O)CCCCCCCCCCNC(=O)[C@H](CO)n3cc(CCCSC)nn3)CC2)n1,-9,23µM*,-14,0,?,6%
COc1ccccc1Cc1c(C2CCCCC2)nc2ccc(Cl)cn12,-3,23µM*,-14,-13,26µM*,/
Cc1ccc(C)c(N2CCN(C(=O)c3ccc(Cn4c(=S)[nH]c5ccc(N6CCOCC6)cc5c4=O)cc3)CC2)c1,-4,?,7,0,15µM*,5%
CC(C)NS(=O)(=O)c1ccc(NC(=O)C(C)Oc2ccc(C(=O)c3ccccc3)cc2)cc1 (centres undefined),-10,23µM*,10,18,18µM*,3%
Cc1nc2ccccc2n(CC(=O)Nc2cc(Cl)cc(Cl)c2)c1=O,-2,9.2µM*,13,8,15µM*,2%
COc1ccc(N(CC(=O)Nc2cccc(C)c2)S(=O)(=O)c2c(C)noc2C)cc1,4,?,8,/,2.9µM*,-3%
COc1ccc(C)cc1NC(=O)C(c1ccccc1)N1CCN(CC(=O)NC2CC2)CC1 (centres undefined),-2,?,2,-1,?,-10%
Cc1ccc(C(=O)Nc2ccccc2Oc2ccccc2)o1,0,-23%,19,11,14%,/
Cc1cc(NC(=O)c2cc(-c3ccc(Cl)cc3)on2)nn1Cc1ccc(Cl)cc1,/,-17%,/,/,-18%,-11%
CCOC(=O)c1nn(-c2ccccc2)c(=O)cc1OCC(=O)Nc1cccc(OC)c1,-10,-15%,19,-3,-17%,-7%
Cc1cc(NC(=O)c2sc3ccccc3c2O)no1,-3,?,5,3,?,8%
O=C(NCCCNC(=O)c1ccccc1Br)c1ccccc1Br,3,16%,-5,/,4%,/
SMILES,Six1-Eya2 blk,DT40 TDP1 CPT,IL1B secr inh,CtBP-E1A inh,DT40 TDP1 no CPT,TDP1 inh
COCCCNC(=O)c1cccc2c(-c3ccc(OC)cc3C)coc12,0,18µM*,-6,2,?,/
Cc1cc(C(=O)N/N=C/c2cc(Cl)cc([N+](=O)[O-])c2O)n[nH]1,?,14%,18,-81*,-9%,6%
CC1=C(C(=O)OC2CCCC2)C(c2ccccc2C(F)(F)F)CC(=O)N1 (centres undefined),/,18µM*,/,/,15µM*,-2%
Cc1ccc(N2C(=O)c3cccc4c(N5CCN(C)CC5)ccc(c34)C2=O)c2cccnc12,5,?,35,5,?,2%
CN(C)/N=C/c1ccc(N2CCOCC2)cc1,0,5%,-15,-3,0%,-3%
CCOc1ccc(CCNC(=O)c2c3c(nc4ccccc24)C(=O)N(C2CCCCC2)C3)cc1,/,16µM*,/,/,21µM*,3%
COc1ccc(C#Cc2c(-c3ccsc3)oc3ccc(N4CCOCC4)cc23)cc1,8,?,-8,13,-20%,/
COc1ccccc1NC(=O)CN1CCN(CC(=O)Nc2ccc(C)c(F)c2)CC1,0,16µM*,-8,2,16µM*,/
O=C(Nc1cc(Cl)cc2c1-c1ccc(Cl)cc1C2O)C(Cl)Cl (centres undefined),1,23µM*,-61*,-27,?,/
CCN(CC)c1ccc(CN(C(=O)Cc2coc3ccc(C)cc23)C2CCS(=O)(=O)C2)cc1 (centres undefined),/,?,/,/,23µM*,7%
CN1C(=O)/C(=C2\SC(=S)N(NC(=O)c3cccnc3)C2=O)c2ccccc21,-16,-6%,48,/,-2%,/
Cc1ccccc1OCc1nc2ccccc2c(=O)n1/N=C/c1cn[nH]c1-c1ccc(Br)cc1,1,?,-23,-13,?,-3%
COc1ccc(OC)c(S(=O)(=O)Nc2ccc3c(c2)N(C(C)=O)CCC3)c1,32,-18%,9,1,-26%,-6%
Cc1cc(-c2nc3ccccc3c(=O)o2)ccc1[N+](=O)[O-],4,-24%,35,3,-29%,1%
COc1ccc(NC(=O)c2cc(-c3cc(C)c(C)cc3O)n[nH]2)c(OC)c1,6,0%,4,0,?,/
CCOC(=O)C(=Cc1ccc(-n2ccnc2)cc1)C(=O)OCC,7,23µM*,-93*,0,21µM*,2%
CCCCN(C)CCCNC(=O)C1CCN(S(=O)(=O)CC)CC1,/,-6%,/,/,3%,5%
O=S(=O)(NCCCc1ccccc1)c1cccc2nsnc12,12,?,-5,0,?,3%
